We go through 87 molecules from PubChem BioAssay AID1490 (National Center for Advancing Translational Sciences (NCATS), 2009).

Where “and” joins values, the source holds several entries; their conditions need not be identical. Identical values can stand only once. The whole screen tested about 310,000 compounds, of which about 11,000 (3.5%) were called active. Not shown: some 4% with an inconclusive outcome. Calls come from the whole dose curve; as a rule, active = well fitted inhibition curve with a large enough effect; inconclusive = small, poorly fitted or top-dose-only effect, or another doubt; inactive = no such curve, though single readings can be large or run the other way. The list comes from a sample in which actives are over-represented; it also holds similar structures and randomly drawn compounds. Non-standard residues stand in square brackets, D forms with d. Residues, ends and D or L forms follow the SMILES beside them. *: point of attachment. PhAc = O=C(Cc1ccccc1)*
Potency is the fitted concentration of half-maximal effect.

The target in this assay is 4'-phosphopantetheinyl transferase ffp (Bacillus subtilis) (UniProt Q9F4F7). As to the kind of experiment: qHTS Assay for Inhibitors of Bacillus subtilis Sfp phosphopantetheinyl transferase (PPTase).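 For largest response in the series, negative = inhibition: 0% = enzyme reaction without inhibitor and -100% = no enzyme wells.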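 Note: the enzyme is Sfp with the accession as filed and its product quenches rhodamine fluorescence.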 The conditions noted are these: Biochemical Sfp PPTase activity. The method in brief:
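After 15 min at room temperature with compound, 15 nM Sfp received 5 uM rhodamine-CoA plus 12.5 uM BHQ-2-ybbR (50 mM Hepes pH 7.6, 10 mM MgCl2). Rate came from the fluorescence difference over 30 min, ex 525/em 598 nm.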
Turning to `O=C(Nc1ccc(NC(=O)c2cccs2)cc1)c1ccc2ccccc2c1`, the largest response in the series, negative = inhibition was -1.36% (inactive). For `Cc1ccc(CNC(=O)C2(C(F)(F)F)C/C(=C\CCO)CCCO2)o1` (configuration not stated), the Potency was 50.1 µM (active). Turning to `Cc1ccccc1NC(=O)CSc1nc2ccc(Nc3nc(N4CCOCC4)nc(N4CCOCC4)n3)cc2s1`, the largest response in the series, negative = inhibition was -16.9% (inactive).

As to `Cc1nnnn1/C(=C\c1ccccc1)C(=O)OCC(=O)N1CC2(C)CC1CC(C)(C)C2` (configuration not stated), the Potency is 50.1 µM (active). Take `O=C(CN1C(=O)COc2ccccc21)Nc1ccc(F)cc1`: the Potency is 50.1 µM (active). Take `Cc1ccc(CC2CC(=O)N(c3nc(C)cc(C)n3)C2=O)cc1` (configuration not stated): the largest response in the series, negative = inhibition was 0.267% (inactive). Turning to `CC[C@]1([C@H]2O[C@@H]([C@@H]3O[C@](O)(CO)[C@@H](C)C[C@H]3C)C[C@H]2C)CC[C@@H]([C@]2(C)CC[C@@]3(C[C@@H](O)[C@@H](C)[C@@H]([C@H](C)[C@H](OC)[C@H](C)C(=O)O)O3)O2)O1`, the largest response in the series, negative = inhibition is 15.5% (inactive).

For `O=C(O)CC1=C(Nc2ccccc2)C(=O)N(c2ccccc2)C1c1ccc(Cl)cc1` (configuration not stated), the largest response in the series, negative = inhibition is 18.5% (inactive). Still for that read-out and setting: then `O=C(Cn1nnc(-c2ccccc2)n1)N/N=C/c1ccc(-c2ccc(Cl)cc2)o1`, with 25.9% (inactive).

`COc1ccc(OCC(=O)Nc2nnc(-c3ccco3)s2)cc1`: the largest response in the series, negative = inhibition is -15% (inactive).

As to `COc1ccc(-c2nc(SCC(=O)N3CCCC3)n[nH]2)cc1`, the largest response in the series, negative = inhibition is 14.1% (inactive).

Consider `CC(Sc1nnnn1C1CCCCC1)C(=O)O` (configuration not stated), for which the largest response in the series, negative = inhibition was 0.844% (inactive). For `CC(Nc1nc(C(F)(F)F)nc2ccccc12)c1cccs1` (configuration not stated), the largest response in the series, negative = inhibition is 2.55% (inactive). Consider `COc1ccc(-n2cc(-c3ccccc3)c3c(=S)nc[nH]c32)cc1`, for which the largest response in the series, negative = inhibition was 7.93% (inactive). Turning to `Fc1ccc(-c2ccc(NCCN3CCOCC3)nn2)cc1`, the largest response in the series, negative = inhibition is 19.2% (inactive). Turning to `O=C(NC1CCCC1)C(c1ccco1)N(C(=O)c1csnn1)c1ccccc1` (configuration not stated), the largest response in the series, negative = inhibition was 19.9% (inactive). Still for that read-out and setting: the value for `C=CCOc1ccc(/C=C/C(=O)OCC(=O)NC2CCCCCC2)cc1` was 16.7% (inactive).

`Cc1cc(C)cc(OCC(=O)NC(C)c2ccccc2)c1` (configuration not stated): the largest response in the series, negative = inhibition was -3.71% (inactive). Regarding `O=[N+]([O-])c1ccc(N2CCSCC2)cc1O`, the largest response in the series, negative = inhibition was 17.8% (inactive). As for `N#Cc1cc([N+](=O)[O-])ccc1NCC1CCCO1` (configuration not stated), the largest response in the series, negative = inhibition was 13.1% (inactive).

For the molecule `Cc1nnc(NC(=O)/C=C/c2ccco2)s1`, the Potency was 11.2 µM (active). Consider `CCSc1nc(-c2ccc(OC)cc2)cc(-c2ccc(OC)cc2)c1C#N`, for which the largest response in the series, negative = inhibition was 4.06% (inactive). Still for that read-out and setting: the value for `CCOC(=O)N1CCN(S(=O)(=O)c2ccc(-n3cnnn3)cc2)CC1` was 6.31% (inactive). Turning to `COC(=O)COc1ccc2c(c1C)O/C(=C\c1ccco1)C2=O`, the Potency was 50.1 µM (active). As to `O=C1CCC(=O)N(O)CCCCCNC(=O)CCC(=O)N(O)CCCCCNC(=O)CCC(=O)N(O)CCCCCN1`, the Potency was 89.1 µM (active). For the molecule `Cc1cccc(Nc2nc(-c3ccccc3)cs2)n1`, the largest response in the series, negative = inhibition is -27.9% (inactive).

For the molecule `COc1ccc(/C=C/c2c(-c3cccc(C)c3)oc3ccc(-c4ccc5c(c4)OCO5)cc23)cc1`, the largest response in the series, negative = inhibition was 1.24% (inactive).

As for `Cc1cc(C)c(C#N)c(Nc2cccc(Br)c2)n1`, the largest response in the series, negative = inhibition was 6.8% (inactive). As to `CSc1cc(C)[nH]c(=O)n1`, the largest response in the series, negative = inhibition is 7.92% (inactive). Take `Cc1cc(C)nc(N/N=C/c2ccncc2)n1`: the largest response in the series, negative = inhibition is -9.4% (inactive). Still for that read-out and setting: the value for `NC(=O)c1oc2ccccc2c1NC(=O)Cc1ccccc1` was 0.75% (inactive); that for `COc1ccccc1CC(=O)Nc1ccc(S(=O)(=O)N2CCCC2)cc1` was 4.84% (inactive). For the molecule `C=C(C)CNC(=S)N/N=C/c1ccccc1OCC(=O)O`, the Potency is 12.6 µM (active).

On to `O=C(N/N=C/c1ccc2c(c1)OCO2)C(=O)N1CCCC1`, for which the largest response in the series, negative = inhibition was 24.9% (inactive). `CCCn1nc(NC(=O)C(C)C)c2cc3cc(OC)ccc3nc21`: the largest response in the series, negative = inhibition is 4.66% (inactive). With `COc1ccc(C(=O)O/N=C(\N)Cc2ccc(Cl)cc2Cl)cc1OC`, the largest response in the series, negative = inhibition is 0.628% (inactive). The same measure, in the same setting: then `CCCCOP(=O)(c1ccc(N(C)C)cc1)C(O)c1cc(OC)ccc1OC` (configuration not stated), with 4.86% (inactive). On the same count and under the same terms, the value for `CCCOc1cccc(C(=O)NCCCNC(=O)c2cccnc2)c1` was 1.7% (inactive); that for `COc1ccc2c3c1OC1CC(O)C=C[C@@]31CCN(C)C2` (some centres not stated) was 17% (inactive). Consider `Cc1ccc(-n2c(N)c(C(=O)N3CCOCC3)sc2=S)c(C)c1`, for which the Potency is 28.2 µM (active). As for `O=[N+]([O-])c1ccc(N(CCO)Cc2ccccc2)c([N+](=O)[O-])c1`, the largest response in the series, negative = inhibition is 3.62% (inactive). Same read-out and setting: then `O=C(c1ccc2ccccc2n1)N1CCN(c2ccccc2Cl)CC1`, with -10.1% (inactive). Still for that read-out and setting: then `O=C(CN1CCOCC1)Nc1cc(Cl)ccc1Cl`, with 2.24% (inactive); and `CCCCc1nnc(NC(=O)CS(=O)(=O)Cc2ccccc2)s1`, with 8.57% (inactive). Take `Cc1cccc(-c2nc3ccc(C(=O)NCCN4CCN(C)CC4)cc3nc2-c2cccc(C)c2)c1`: the Potency is 50.1 µM (active). Same read-out and setting: the value for `CC(C)(C)NC(=O)COc1ccc(CNc2ccc3[nH]c(=O)[nH]c3c2)cc1` was 56.2 µM (active).

For `COc1ccc(CCN2C(=O)CC(N3CCC(C(N)=O)CC3)C2=O)cc1OC` (configuration not stated), the Potency is 50.1 µM (active).

Regarding `CC(=O)NCCC(=O)Nc1cc(S(=O)(=O)N2CCOCC2)ccc1N1CCOCC1`, the largest response in the series, negative = inhibition is 23.2% (inactive). The same measure, in the same setting: then `Cc1cc(C)cc(NC(=O)C2CCN(c3nc(C)cc(C)n3)CC2)c1`, with 9.84% (inactive). Still for that read-out and setting: the value for `CCSc1nc2sc3c(c2c(=O)[nH]1)CC(C)(C)OC3` was 1.72% (inactive); that for `O=C(O)CCC(=O)N(Cc1ccccc1)Cc1ccccc1` was 17.6% (inactive); that for `CCN(CC)CCN(C(=O)c1ccc(S(=O)(=O)N2CCOCC2)cc1)c1nc2cc3c(cc2s1)OCCO3` was 7.56% (inactive).

As to `CC1=C(C(=O)Nc2ccccc2)C(c2ccco2)C(C#N)=C(SCC(N)=O)N1` (configuration not stated), the largest response in the series, negative = inhibition was -0.0015% (inactive). Regarding `Cc1ccc(CNC(=O)C2(C(F)(F)F)C/C(=C\Cc3ccccc3)CCCO2)o1` (configuration not stated), the Potency was 35.5 µM (active) and 50.1 µM (active). In the case of `COC(=O)CNC(c1ccccc1Cl)c1cc(Br)ccc1NC(=O)CCN1CCOCC1` (configuration not stated), the Potency is 56.2 µM (active). `CCOc1ccc(N(CC(=O)NCC2CCCO2)S(=O)(=O)c2ccc(C)cc2)cc1` (configuration not stated): the largest response in the series, negative = inhibition was 9.58% (inactive). With `CCN(CC)C(=O)c1sc2nc(-c3ccccc3)ccc2c1N`, the Potency is 20 µM (active).

With `COc1ccccc1NC(=O)CSc1nnc(CNC(=O)c2ccccc2F)o1`, the largest response in the series, negative = inhibition is 15.2% (inactive). `CCOc1cc(NC(=O)Nc2ccccc2)c(OCC)cc1NC(=O)CC`: the largest response in the series, negative = inhibition is 17.2% (inactive). As for `COc1ccc(N(CC(=O)NCc2ccc(F)cc2)C(=O)CCC(=O)Nc2nccs2)cc1`, the largest response in the series, negative = inhibition is -11.5% (inactive). On the same count and under the same terms, then `Cc1ccc2c(c1)N(CC(=O)NCC1CCCO1)C(=O)CO2` (configuration not stated), with 20.7% (inactive). `COc1cccc(C(=O)Nc2nnc(S(=O)(=O)N3CCCCC3)s2)c1`: the largest response in the series, negative = inhibition was 6.22% (inactive). As to `COc1cc2c(cc1OC)CN(C(=O)c1cc(S(=O)(=O)N3CCCCC3)ccc1Cl)CC2`, the largest response in the series, negative = inhibition is 8.46% (inactive). Take `O=C(CN1CCN(c2cccc(Cl)c2)CC1)Nc1ccc(S(=O)(=O)N2CCOCC2)cc1`: the largest response in the series, negative = inhibition is 13% (inactive). Same read-out and setting: the value for `CC(C)c1ccc(NC(=S)NNc2ccc(Cl)c(C(=O)O)c2)cc1` was -24.2% (inactive). In the case of `O=C(NNc1ccccn1)c1ccc(Cl)nc1`, the Potency is 56.2 µM (active). As for `O=C(c1c(Cl)cccc1Cl)N1CCN(c2cccc3[nH]ccc23)CC1`, the Potency is 89.1 µM (active).

Take `COc1ccc(S(=O)(=O)N2CCN(C)CC2)c(C)c1`: the largest response in the series, negative = inhibition is 13.7% (inactive). `O=S(=O)(c1ccc(F)cc1)N1CCN=C1SCc1cccc(F)c1`: the largest response in the series, negative = inhibition is 5.65% (inactive).

`CCN(C(=O)CSc1ncn[nH]1)c1cccc2ccccc12`: the Potency was 39.8 µM (active).

Turning to `O=C(CSc1nnc(-c2cccs2)n1-c1ccccc1)NCc1ccco1`, the largest response in the series, negative = inhibition was 14.2% (inactive).

Take `COc1ccc(S(=O)(=O)n2nc(C)c(S(=O)(=O)N3CCOCC3)c2C)cc1`: the largest response in the series, negative = inhibition is 8.67% (inactive). Turning to `Cc1ccc(Nc2ccccc2N)cc1`, the largest response in the series, negative = inhibition is -23.1% (inactive).

With `Cc1nc2ccc(S(=O)(=O)N(C)CC(=O)NC(C)c3ccccc3)cc2s1` (configuration not stated), the largest response in the series, negative = inhibition was 10.4% (inactive).

Turning to `COc1cc(C)cc(CN2CCC(Cc3ccccc3)CC2)c1O`, the largest response in the series, negative = inhibition was 15.6% (inactive). `CC1(c2ccccc2Cl)NC(=O)N(CC(=O)NC(=O)NCc2ccco2)C1=O` (configuration not stated): the Potency is 79.4 µM (active). Take `CCCn1c(SCC(=O)N2CCc3ccccc32)nnc1-c1ccncc1`: the largest response in the series, negative = inhibition is 15.4% (inactive).

For `O=C(CC1C(=O)NCCN1C(=O)c1ccc([N+](=O)[O-])cc1)Nc1cccc(Cl)c1` (configuration not stated), the largest response in the series, negative = inhibition was 5.33% (inactive). Turning to `O=S(=O)(c1ccc(-c2ccno2)s1)N1CCCCC1`, the largest response in the series, negative = inhibition was 11.8% (inactive). Consider `CC(C)C[C@@H](NC(=O)[C@H]1CCCN1C(=O)Cc1ccccc1)C(N)=O` (PhAc-[dP]-[dL]-NH2), for which the largest response in the series, negative = inhibition is 21.3% (inactive).

Consider `O=C(COc1ccc(Cl)cc1Cl)N/N=C/c1ccccn1`, for which the largest response in the series, negative = inhibition was -29.7% (inactive). Consider `COCCOC(=O)C1=C(C)NC(=O)NC1c1cc2c(cc1Br)OCO2` (configuration not stated), for which the largest response in the series, negative = inhibition is 10.6% (inactive).

With `O=C(NCc1ccc(Cl)cc1)C1CCN(S(=O)(=O)c2cccs2)CC1`, the largest response in the series, negative = inhibition was 2.39% (inactive). For `COC(=O)c1ccc(NC(=O)CSc2nncn2-c2cccnc2)cc1`, the largest response in the series, negative = inhibition is 16.4% (inactive). Still for that read-out and setting: then `O=c1oc2ccccc2c(NC2CCCCC2)c1NS(=O)(=O)c1ccc(Cl)cc1`, with 4.82% (inactive); and `Cc1cc(=O)[nH]c(Nc2cccc(Br)c2)n1`, with -3.95% (inactive). Consider `CSc1nccc(NC(=O)c2ccc(C(C)(C)C)cc2)n1`, for which the largest response in the series, negative = inhibition is -8.43% (inactive).
